Results filed as inconclusive are left out. Activity calls are given as the source filed them. Calls come from the whole dose curve; as a rule, active = well fitted inhibition curve with a large enough effect; inconclusive = small, poorly fitted or top-dose-only effect; inactive = flat fitted curve, though single readings scatter.
Experiments:
Assay in all cases: qHTS profiling for inhibitors of Plasmodium falciparum proliferation (AID 504749); note: nearly all actives have a fitted effect of over 60% in size
Details in all cases: P. falciparum in erythrocytes, SYBR Green DNA, 72 h; series mostly up to 28.7 µM
CP305 = test system: CP305
Procedure, shortened: (§1)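 Parasite proliferation within erythrocytes, 72 h exposure. Endpoint: SYBR Green I fluorescence after overnight lysis at room temperature. Controls: 0.29 uM artemisinin, DMSO.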

CP315 = test system: CP315
Procedure, shortened: as §1

CP325 = test system: CP325
Procedure, shortened: as §1

CP329 = test system: CP329
Procedure, shortened: as §1

CP335 = test system: CP335
Procedure, shortened: as §1

DFO2036 = test system: DFO2036
Procedure, shortened: as §1

DIV14 = test system: DIV14
Procedure, shortened: as §1

DIV17 = test system: DIV17
Procedure, shortened: as §1

DIV30 = test system: DIV30
Procedure, shortened: as §1

Dd2 = test system: Dd2
Procedure, shortened: as §1

ECU = test system: ECU
Procedure, shortened: as §1

FAB9 = test system: FAB9
Procedure, shortened: as §1

GB4 = test system: GB4
Procedure, shortened: as §1

HB3 = test system: HB3
Procedure, shortened: as §1

ICS = test system: ICS
Procedure, shortened: as §1

JCK = test system: JCK
Procedure, shortened: as §1

N140 = test system: N140
Procedure, shortened: as §1

P93_24 = test system: P93_24
Procedure, shortened: as §1

P94_40 = test system: P94_40
Procedure, shortened: as §1

PAD = test system: PAD
Procedure, shortened: as §1

Measured: Potency

CC/C(=C(/CC)c1ccc(OP(=O)(O)O)cc1)c1ccc(OP(=O)(O)O)cc1
inactive: all assays above

CCN(CC)C(=S)S
inactive: all assays above

CC(C)CCC[C@@H](C)[C@H]1CC[C@H]2[C@@H]3CC[C@@H]4C[C@H](O)CC[C@]4(C)[C@H]3CC[C@]12C
inactive: all assays above

Nc1nc(=O)n([C@@H]2CS[C@H](CO)O2)cc1F
inactive: all assays above

Cc1ncc(C[n+]2csc(CCOP(=O)(O)O)c2C)c(N)n1
inactive: all assays above

CCCCC(CC)CCC(CC(C)C)OS(=O)(=O)O (stereo not given)
inactive: all assays above

CNC(=O)OCc1cccc(COC(=O)NC)n1
inactive: all assays above

C=CC(C)(O)CC/C=C(\C)CCC=C(C)C (stereo not given)
inactive: all assays above

CCN(CC)C(=O)c1cccnc1
inactive: all assays above

CC(C)[C@@H](N)C(=O)O
inactive: all assays above

Cc1cc(-c2ccc(N=Nc3ccc4c(S(=O)(=O)O)cc(S(=O)(=O)O)c(N)c4c3O)c(C)c2)ccc1N=Nc1ccc2c(S(=O)(=O)O)cc(S(=O)(=O)O)c(N)c2c1O
inactive: all assays above

COc1ccc(C(=O)c2ccc(C)cc2)c(O)c1
inactive: all assays above

O=C(O)Cc1cc(I)c(Oc2ccc(O)c(I)c2)c(I)c1
inactive: all assays above

O=C(NNCS(=O)(=O)O)c1ccncc1
inactive: all assays above

OC[C@H]1O[C@@](CO)(O[C@H]2O[C@H](CO)[C@@H](O)[C@H](O)[C@H]2O)[C@@H](O)[C@@H]1O
inactive: all assays above

O=C(O)CCC(=O)c1ccc(-c2ccccc2)cc1
inactive: all assays above

CC1=C(/C=C/C(C)=C/C=C/C(C)=C/C(=O)Oc2c(C)c(C)c3c(c2C)CC[C@@](C)(CCC[C@H](C)CCC[C@H](C)CCCC(C)C)O3)C(C)(C)CCC1
inactive: all assays above

CCCCCCCCCCCC(=O)OCC(O)CO (stereo not given)
inactive: all assays above

Reference: PubChem BioAssay (NCATS)
